Data as given in PubChem BioAssay (NCI).
About 83,000 compounds went through this panel and 20% of them were active in at least one assay; those are over-represented in the sample as a whole.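 Method: cells in 96-well plates; compound added at one concentration; 48 h incubation; percent growth measured; values under 10 scored active.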 Values without a mark were called inactive. Calls of active or inactive are those of the source.

The compounds below were run on HCT-15 colon (assay: NCI-60 one-dose screen, 48 h (100 = growth as untreated, 0 = no growth, -100 = all killed)). Conditions: 10 µM unless noted.
Protocol: Growth inhibition of the HCT-15 human tumor cell line is measured as a screen for anti-cancer activity. Cells are grown in 96 well plates and exposed to the test compound for 48 hours. Compounds are tested at a single concentration, which is 10^-5 M for most compounds. The reported endpoint is percent growth (GI% or GIPRCNT), where numbers from 0 - 100% represent growth inhibition, and numbers from -100% - 0 represent cell death. For example, a value of 40 represents 60% growth inhibition. A value of 0 means no net growth occurred over the course of the experiment. A value of -40 indicates 40% of cells at the beginning of the experiment died by the end of the experiment. A value of -100 means all cells are dead at the end of the experiment.
NCI-60 Human Tumor Cell Lines Screen was performed using the standard one-dose NCI protocol, which is described in more detail at https://dtp.cancer.gov/discovery_development/nci-60/default.htm.
Compounds with GIPRCNT values below 10 were considered active. Activity score was based on GIPRCNT using the following formula: […]
Score is 0 for GIPRCNT values of 100 or above, 50 for GIPRCNT values of 0, and 100 for GIPRCNT values of -100.

Q: For `COc1ccc([C@H]2[C@H](O)C(=O)N2c2cc(OC)c(OC)c(OC)c2)cc1F`, which growth is on record?
A: 7.86% (active)

Q: Which growth does the source give for `Cc1[nH]c(C(=O)Nc2ccccc2OCc2cccc(C(=O)N3CCC[C@@H](N)C3)c2)c(Cl)c1Cl` here?
A: -78.6% (active)

Q: For `Oc1[nH]c2ccccc2c1Nn1c(N=N/C=c2/ccc3c(c2)C=NN=3)n[nH]c1=S`, which growth is on record?
A: 115%

Q: With `CC(=O)c1cc(C(=O)c2ccc(Br)cc2)n2cc(C)cc(C)c12` as the compound, how does the growth read?
A: 74.6%

Q: For `NC(N)=Nc1ccc(Oc2cccc(Nc3ccc(Cl)c(C(F)(F)F)c3)c2)cn1`, which growth is on record?
A: -63.5% (active)

Q: `C=C(C)[C@@H]1CC[C@]2(COC)CC[C@]3(C)[C@H](CC[C@@H]4[C@@]5(C)CCCNC(C)(C)[C@@H]5CC[C@]43C)[C@@H]12` was tested. Which growth did it give?
A: 2.81% (active)

Q: `NC(=O)c1cccc(-n2ccc3cc(NC(=O)Nc4ccc(N5CCOCC5)c(C(F)(F)F)c4)ccc32)n1` was tested. Which growth did it give?
A: 10.4%

Q: Which growth does the source give for `CCOC(=O)C1=NNC(c2ccc(Cl)cc2)C1C(=O)N1C(=S)NC(=O)C1CC(C)C` (stereo not given) here?
A: 105%

Q: `CCN1CCN(Cc2ccc(C(=O)Nc3ccc(C)c(Oc4ccc(-c5[nH]nc6ncnc(N)c56)cc4)c3)cc2C(F)(F)F)CC1` was tested. Which growth did it give?
A: 68.6%

Q: `COc1ccc(C(=O)c2c(N)c(C#N)cn2-c2ccccc2OC)cc1` was tested. Which growth did it give?
A: 26%

Q: With `C=CC(=O)N1CC=C(c2cc3c(N[C@H](C)c4ccccc4)ncnc3[nH]2)CC1` as the compound, how does the growth read?
A: 82.6%

Q: How did the growth turn out when `CN1CCN(Cc2ccc(NC(=O)c3cncc(C#Cc4cnc5ccc(NCCCO)nn45)c3)cc2C(F)(F)F)CC1` was run?
A: 1.94% (active)

Q: Which growth does the source give for `COc1ccc2[nH]cc(-c3csc4nc(-c5ccccc5)cn34)c2c1` here?
A: 11.3%

Q: For `CN(C)CCNC(=O)c1ccc(-c2nc3ccc4[nH]ncc4c3c3c2CCC3)cc1`, which growth is on record?
A: 17.2%

Q: `O=C(Cn1cc(-c2ccccc2)nn1)Nc1nc(-c2ccc(Cl)cc2)cs1` was tested. Which growth did it give?
A: 94.4%

Q: `CC(=O)c1nnn(-c2c(C(=O)n3nc(C)cc3C)sc(=S)n2-c2ccccc2)c1C` was tested. Which growth did it give?
A: 101%

Q: For `COc1ccc(NCc2cn(-c3ccc(C(=O)O)cc3)nc2-c2cc(C(F)(F)F)cc(C(F)(F)F)c2)cc1`, which growth is on record?
A: 88.8%

Q: With `COc1cc(/C=C2\C(=O)Nc3cc(Cl)ccc32)ccc1OCc1ccc(F)cc1` as the compound, how does the growth read?
A: 89%

Q: `COc1cc(-c2nn(C(C)(C)C)cc2-c2ccnc(NCCCNS(=O)(=O)c3cccc(F)c3)n2)ccc1Cl` was tested. Which growth did it give?
A: 63.7%

Q: How did the growth turn out when `COCCNc1ccc2ncc(C#Cc3cncc(C(=O)Nc4ccc(CN5CCN(C)CC5)c(C(F)(F)F)c4)c3)n2n1` was run?
A: -22.7% (active)

Q: `Cc1nn(-c2ccccc2)c2ncnc(N/N=C/c3cccc(O)c3)c12` was tested. Which growth did it give?
A: 22.8%

Q: Which growth does the source give for `Fc1ccc(-c2cc3nc(C(Cl)Cl)nc(-c4ccco4)n3n2)cc1` here?
A: 4.34% (active)

Q: For `O=C(Nc1ccc(N=Cc2c(O)[nH]c3ccccc23)cc1)Nc1nccs1`, which growth is on record?
A: 29%

Q: `O=C1C(c2ccccc2)=C(N2CCc3ccccc32)OC1(Cl)Cl` was tested. Which growth did it give?
A: 21.1%

Q: How did the growth turn out when `COc1ccc(OC)c(-c2nc(SCC(=O)c3ccc(Br)cc3)nc(Nc3ccc(S(N)(=O)=O)cc3)c2C#N)c1` was run?
A: 22.1%

Q: `COc1ccc([C@@H]2[C@@H](O)C(=O)N2c2cc(OC)c(OC)c(OC)c2)cc1F` was tested. Which growth did it give?
A: 7.95% (active)

Q: How did the growth turn out when `COc1cccc2cc(-c3cc4ccccc4[nH]3)/c(=N\NC(=O)c3ccc(Cl)cc3)oc12` was run?
A: 20.3%

Q: For `CCn1c(SCC(=O)Nc2cccc(C(=O)/C=C/c3cc(OC)c(OC)c(OC)c3)c2)nc2ccccc2c1=O`, which growth is on record?
A: -13.9% (active)

Q: Which growth does the source give for `NC(=O)c1cccc(C#CCNC[C@H]2C[C@@H](n3ccc4c(Cl)ncnc43)[C@H](O)[C@@H]2O)c1` here?
A: 107%

Q: For `N#Cc1c(NC(=O)c2cccc(C(F)(F)F)c2F)sc2c1CCC(=O)C2`, which growth is on record?
A: -49.6% (active)

Q: Which growth does the source give for `CC(=O)c1cc(C(=O)N2c3ccccc3Sc3ccccc32)n2ccc3ccccc3c12` here?
A: 29.2%

Q: Which growth does the source give for `C#C[C@]1(O)CC[C@H]2[C@@H]3CC=C4c5sc(-c6ccc7c(c6)OCO7)nc5CC[C@]4(C)[C@H]3CC[C@@]21C` here?
A: 10.5%

Q: With `CNC(=O)c1cc(N2CCc3cc(NC(=O)Nc4ccc(Cl)c(C(F)(F)F)c4)ccc32)ccn1` as the compound, how does the growth read?
A: 28%

Q: With `Nc1cc(F)ccc1NC(=O)c1ccc(NC(=O)C/C=C/c2cccnc2)cc1` as the compound, how does the growth read?
A: 29.5%

Q: `Nn1c(N/N=C/c2nc3ccccc3s2)n[nH]c1=S` was tested. Which growth did it give?
A: 122%

Q: For `Cc1cc(-c2ccc(Cl)cc2)n(Cc2nnc(SCC(=O)Nc3ccc(S(N)(=O)=O)cc3)n2-c2ccc([N+](=O)[O-])cc2)n1`, which growth is on record?
A: 68.3%

Q: For `CCCn1cnc2c(c1=N)C(c1ccc(OC)cc1)c1sc3c(C)cccc3c1O2` (stereo not given), which growth is on record?
A: 14.6%

Q: For `Clc1ccc(N/N=c2/oc3ccccc3cc2-c2cc3ccccc3[nH]2)cc1`, which growth is on record?
A: 59.4%

Q: Which growth does the source give for `NS(=O)(=O)c1ccc(Nc2nc(SCC(=O)c3ccc(Cl)cc3)nc3c2CCCC3)cc1` here?
A: 22.1%

Q: With `CNC(=O)c1cc(Oc2ccc3nc(NC(=O)c4cc(N5CCOCC5)cc(C(F)(F)F)c4)sc3c2)ccn1` as the compound, how does the growth read?
A: 58.9%
